Only some compounds are listed: those with a hit (about 9.3% of all), similar ones and a draw of the others.
Sm TGR inh: qHTS Assay for the Inhibitors of Schistosoma Mansoni Peroxiredoxins; Schistosoma mansoni thioredoxin glutathione reductase (TGR), Q962Y6; purified TGR, DTNB reduction, TNB absorbance 405 nm; 360,000 compounds, 3% hits; AID 485364, 2010; Potency, µM (doses to about 114 µM), without a hit: at the top dose activity change, negative = inhibition, hits mostly inhibitors; note: potency is the fitted concentration of half-maximal effect; nearly all actives have a fitted effect of over 60% in size
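TGR 20 nM + NADPH 100 uM (dispensed conc.), cpd preinc 15 min RT; start with NADPH (500 uM addition) then DTNB (15 mM addition). Kinetic TNB absorbance, 405 nm filter. Four-parameter Hill fit across titration.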
VACV Venus inh: qHTS for Stage-Specific Inhibitors of Vaccinia Orthopoxvirus: Venus Reporter Primary qHTS. Vaccinia virus Venus reporter expression, fluorescence. Potency, µM (titrated, usually from 36.5 µM), for inactives: at the top dose activity change, negative = inhibition, usual class: inhibitors. 330,000 compounds, 0.46% hits. AID 720580, 2013; calls by dose curve; tested in A549 cells; note: potency is the fitted concentration of half-maximal effect; nearly all actives have a fitted effect of over 30% in size
Vaccinia mCherry: qHTS for Stage-Specific Inhibitors of Vaccinia Orthopoxvirus: mCherry Reporter Primary qHTS; Vaccinia virus mCherry reporter infection, fluorescence; Potency, µM (highest dose often 36.5 µM), for the others: top-dose activity change, negative = inhibition, usual class: inhibitors; 310,000 compounds, 0.63% hits; AID 720579, 2013; calls by dose curve; tested in A549 cells; note: potency is the fitted concentration of half-maximal effect; nearly all actives have a fitted effect of over 35% in size
HCMV inh: qHTS Assay for inhibitors of the human cytomegalovirus (HCMV) | 410,000 compounds, 4.5% hits | activity change, negative = inhibition, % at 57.5 µM | HFF cells, HCMV-luciferase reporter, 72 h; hits give low values; in the data active = activity change below about -60%; inconclusive = no clear call, values can overlap the other calls; inactive = above about -39%
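Inhibition of viral replication was scored as loss of reporter luminescence in HFFs infected with HCMV-luciferase (MOI 1 PFU/cell) for 72 h; compounds tested at 2 doses, normalized to buffer and Salinomycin controls.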
HCV inh: qHTS Assay for Inhibitors of Hepatitis C Virus (HCV) | Huh7.5.1 HCVcc-Cre infection, luciferase reporter, 44 h | Potency, µM (titrated, usually from 41.8 µM), for the others: at the top dose activity change, negative = inhibition, most hits filed as inhibitors | AID 651820, 2012 | 340,000 compounds, 3.4% hits; note: potency is the fitted concentration of half-maximal effect
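1,000 cells/well; 4 h culture; + compound; + HCVcc-Cre (~0.5 moi); 44 h; luciferase substrate, RT 15 min; read 15 sec.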
FMDV antiviral: High Throughput Screening for Foot and Mouth Disease Virus Antivirals; FMDV antiviral cell-based qHTS; Potency, µM (titrated, usually from 57.9 µM), for the others: top-dose activity change, negative = inhibition, most hits filed as inhibitors; 410,000 compounds, 1.2% hits; calls by dose curve; tested in HEK293T cells; note: read-out not given here; potency is the fitted concentration of half-maximal effect; nearly all actives have a fitted effect of over 45% in size
Starred values were filed as active, the others as inactive; i = inactive; u = inconclusive; x = no result given; ! = not confirmed by another sample; [ ] = remark or other dose. Unless noted, calls come from the whole dose curve; as a rule, active = well fitted curve in the direction sought with a large enough effect; inconclusive = small, poorly fitted or top-dose-only effect, or another doubt; inactive = no such curve, though single readings can be large; an effect the other way counts as inactive or inconclusive. % is set by controls: 0 for no effect and ±100 for the full control effect.

SMILES	Sm TGR inh	VACV Venus inh	Vaccinia mCherry	HCMV inh	HCV inh	FMDV antiviral
CCOc1ccccc1NC(=O)c1cnn2c(C(F)F)cc(-c3ccccc3)nc12	10%	-22%	u	u	x	-7%
Cc1ccc(S(=O)(=O)c2nc(-c3cccs3)oc2SC(C)C)cc1	-3%	-10%	-1%	-7	x	-13%
COc1cccc(/C=C/C(=O)c2ccc3c(c2)OCO3)c1OC	-19%	u	13µM*	x	-7%	26%
O=C(c1ccc2c(c1)N(Cc1ccccc1F)C(=O)c1ccccc1S2(=O)=O)N1CCN(c2ccccc2F)CC1	u	1%	14%	10	x	-8%
O=C1N[C@H](Cc2ccccc2)COC(=O)[C@H](Cc2ccc(F)cc2)CC/C=C/C[C@H]1CC(=O)N(CCO)Cc1ccccc1	x	u	i	-27	u	-18%
CC(Nc1ncnc2ccccc12)c1ccccc1 (centres undefined)	-4%	-24%	i	-82*	4.5µM*	u
CC1(C)CC(=O)C(N=Nc2cccc(F)c2C#N)=C(O)C1	14µM*	-16%	-30%	18	-23%	26%
Cc1ccc(OCc2ccc(C(=O)NNC(=S)NCC3CCCO3)o2)c([N+](=O)[O-])c1 (centres undefined)	1%	-7%	-8%	21	12%	-10%
Cn1cnc(C(=O)NCc2ccc(CNC(=O)OC(C)(C)C)cc2)c1C(=O)NCc1ccc(CNC(=O)OC(C)(C)C)cc1	x	u	u	u	u	16µM*
CCN1CCN(C(=O)C2CCC(=O)N(Cc3cccc(C(F)(F)F)c3)C2)CC1 (centres undefined)	-9%	-2%	0%	u	6%	-16%
CC(=O)C1C(c2ccc([N+](=O)[O-])cc2)c2c(noc2C)CC1(C)O (centres undefined)	3%	-1%	i	-19	-6%	-15%
COC(=O)N/N=C/c1cc(Cl)c(OCc2ccc(F)cc2)c(OC)c1	8%	-18%	i	1	u	-20%
CCN(CC)S(=O)(=O)c1cc(NC(=O)c2ccc(-n3cncn3)c([N+](=O)[O-])c2)ccc1C	-9%	u	-19%	-84*	11µM*	13µM*
CCOc1ccc(Br)cc1/C(C)=N\NC1=NCCN1	-1%	u	x	u	4.5µM*	0%
O=C(Nc1ccc(-c2nc3ccccc3o2)c(O)c1)c1ccccc1	13%	-8%	-12%	39	x	40%
NS(=O)(=O)c1ccc(CCNC(=O)c2ccc(Cl)c(S(=O)(=O)N3CCCCC3)c2)cc1	x	295%	114%	u	2%	45µM*
Cc1c(C(=O)NCc2ccc3c(c2)OCCO3)sc(=O)n1Cc1ccc(C(=O)N(C)C)cc1	x	-12%	i	-19	x	0%
O=C(COC(=O)C1CCCCC1)Nc1ccc(N2CCCCC2)cc1	-33%	-7%	x	-30	19%	-8%
O=C(Nc1ccc(N2CCOCC2)cc1)c1ccc(Cl)c(S(=O)(=O)N2CCCCC2)c1	-25%	x	x	-63*	2.5µM*	u
O=C(O)COCC(=O)N1CCN(c2cc(C(F)(F)F)nc3ccccc23)CC1	3%	x	x	-14	15%	-25%
O=c1c2sc3nc(N4CCOCC4)c4c(c3c2nnn1Cc1ccccc1)CCCC4	-24%	u	x	-100*	-6%	-11%
CCOC(=O)/C(C#N)=C\c1cc(C)n(-c2ccccc2)c1C	-3%	x	x	u	u	u
CCCCN(C(=O)c1ccc([N+](=O)[O-])o1)c1c(N)n(CC(C)C)c(=O)[nH]c1=O	-34%	-7%	-14%	-11	-5%	-13%
Cc1ccc(NC(=O)Cn2nc(-c3ccccc3)nc(Cc3ccc(Cl)cc3)c2=O)cc1	7%	-1%	-12%	-20	x	-9%
O=C(Nc1cc(S(=O)(=O)N2CCOCC2)ccc1N1CCOCC1)c1ccccc1[N+](=O)[O-]	x	x	x	-26	14%	2%
SMILES	Sm TGR inh	VACV Venus inh	Vaccinia mCherry	HCMV inh	HCV inh	FMDV antiviral
COc1ccc(Cc2nc3ccc(C(=O)NCCn4cccn4)cc3o2)cc1	-24%	-18%	i	x	x	-11%
Cc1ccc(-n2c(SCC(=O)O)nc3c(sc(=S)n3-c3ccc(C)c(C)c3)c2=O)cc1	8%	x	x	-17	10%	-10%
CSc1nsc(SCc2cnc(C)nc2N)n1	40µM*	u	22µM*	-8	12%	-11%
CCc1nn(-c2cc(Cl)ccc2OC)c2c1C(=O)CCC2	10%	u	u	-7	14µM*	-9%
Cc1cc(=O)[nH]c2nc3ccccc3n12	x	-8%	i	-4	x	0%
COc1ccc(C2=CC3=C(Br)C(=O)C(C)(OC(=O)c4ccco4)C(=O)C3=CO2)cc1 (centres undefined)	5µM*	u	-2%	x	4%	-16%
COc1ccc(OC)c(Nc2nc(-c3ccncc3)nc3ccccc23)c1	8%	-17%	-24%	-3	4.5µM*	u
CC12CN(NC(=O)c3ccccc3F)C3(C#N)CC1CCC23C (centres undefined)	8%	-18%	-25%	-75*	23%	3%
COc1ccc(-c2nn(CC(=O)NCCc3ccccc3)c(=S)n2C)cc1	-14%	-13%	-22%	-96*	u	20%
CCOc1ccc(OCCSc2nc3ccccc3[nH]2)cc1	3%	-28%	-6%	-76*	u	x
O=C(Cn1c(=O)oc2cc(S(=O)(=O)N3CCCC3)ccc21)NCc1ccc(F)cc1	1%	-17%	-19%	-70*!	3%	0%
C[C@@H]1CN([C@H](C)CO)C(=O)c2cccc(NC(=O)Nc3ccc(F)cc3)c2O[C@H]1CN(C)C(=O)Nc1ccc(C(F)(F)F)cc1	x	u	-28%	-61*	u	u
CCOc1ccc(Oc2ccc(NS(=O)(=O)c3cc(C(=O)O)ccc3Cl)cc2)cc1	4%	x	x	u	-3%	-17%
COc1cc([C@@H]2c3cc4c(cc3[C@@H](O)[C@H]3COC(=O)[C@H]23)OCO4)cc(OC)c1O	x	u	11µM*	x	x	x
COCCN(C(=O)CN1CCc2ccccc2C1)c1c(N)n(Cc2ccccc2)c(=O)[nH]c1=O	-18%	x	x	63	u	u
CCN1CCN(C(=O)c2ccc3c(c2)N(Cc2ccc(Cl)cc2)C(=O)c2ccccc2S3(=O)=O)CC1	1%	-11%	-14%	-61*	x	-14%
Cc1ccc(S(=O)(=O)N2CCN(Cc3nc4sc(C)c(C)c4c(=O)[nH]3)CC2)cc1	8%	-2%	-12%	-15	16%	x
Cc1ccc2nc(C)cc(N3CCOCC3)c2c1	0%	-14%	x	9	10µM*	-25%
COCCNC(=O)CSc1nc(-c2ccccc2)[nH]c1-c1ccc(OC)cc1	5%	-4%	-9%	-21	x	-7%
COc1ccc(CCNC(=O)CSc2cn(CCNC(=O)c3c(F)cccc3F)c3ccccc23)cc1OC	1%	-2%	-5%	-15	x	u

Screening data as filed in PubChem BioAssay.
